From PubChem BioAssay AID1159580 (chemical genetic matrix, 2015)
“And” between values parts separate entries of the source, which are not always exact repeats. Equal values may be shown once. The whole screen tested about 5,500 compounds, of which about 2,000 (36%) were called active. Roughly 18% stayed inconclusive and do not appear here. No stated cut-off is given here; in the data, active means normalized growth mostly below about 0.91 (no sharp cut-off); inconclusive means no clear call, values can overlap the other calls; inactive means mostly above about 0.92. Some of the results follow.

Assay: chemical genetic growth profiling, strain panel (AID 1159580);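 further: tested at 20 µM; growth read once vehicle control cultures reached saturation at 30 °C; 1 = growth at the plate median or of vehicle wells; lower values mean less growth of the strain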
Conditions: S. cerevisiae deletion strains, growth OD

Measured: normalized growth

CCCC1O[C@@H]2CC3C4CCC5=CC(=O)C=CC5(C)C4[C@@H](O)CC3(C)[C@]2(C(=O)CO)O1 (stereo partly specified)
inactive: locus YAL013W, strain DEP1, hits give low values 1 | locus YAL021C, strain ccr4, hits give low values 1.01 | locus YAL026C, strain drs2, hits give low values 1.01 | locus YAL030W, strain snc1, hits give low values 1.01 | locus YBL061C, strain skt5, hits give low values 1 | locus YBR009C, strain hhf1, hits give low values 0.995 | locus YBR021W, strain FUR4, hits give low values 1 | locus YBR023C, strain chs3, hits give low values 1.02 | locus YBR171W, strain sec66, hits give low values 1.01 | locus YBR229C, strain ROT2, hits give low values 1 | locus YBR231C, strain swc5, hits give low values 1 | locus YBR279W, strain paf1, hits give low values 1.01 | locus YCL011C, strain gbp2, hits give low values 0.996 | locus YCL016C, strain dcc1, hits give low values 1.01 | locus YCL029C, strain bik1, hits give low values 1.01 | locus YCL069W, strain vba3, hits give low values 1.01 | locus YCR088W, strain abp1, hits give low values 1.01 | locus YDL005C, strain med2, hits give low values 0.985 | locus YDL035C, strain GPR1, hits give low values 0.994 | locus YDL040C, strain nat1, hits give low values 1.01 | locus YDL074C, strain BRE1, hits give low values 1 | locus YDL101C, strain DUN1, hits give low values 1.01 | locus YDL134C, strain PPH21, hits give low values 1 | locus YDL185W, strain tfp1, hits give low values 1.01 | locus YDL192W, strain arf1, hits give low values 1.02 | locus YDR001C, strain nth1, hits give low values 0.993 | locus YDR069C, strain doa4, hits give low values 1 | locus YDR101C, strain arx1, hits give low values 1.01 | locus YDR137W, strain rgp1, hits give low values 0.989 | locus YDR150W, strain NUM1, hits give low values 0.997 | locus YDR159W, strain sac3, hits give low values 0.972 | locus YDR162C, strain NBP2, hits give low values 1 | locus YDR195W, strain ref2 0.971 | locus YDR297W, strain sur2, hits give low values 1.01 | locus YDR318W, strain mcm21, hits give low values 1.03 | locus YDR334W, strain swr1, hits give low values 1.03 | locus YDR335W, strain msn5, hits give low values 1.01 | locus YDR388W, hits give low values 1.02 | locus YDR392W, strain spt3, hits give low values 1.04 | locus YDR502C, strain sam2, hits give low values 1.02 | locus YEL003W, strain gim4, hits give low values 1.02 | locus YEL037C, strain rad23, hits give low values 0.995 | locus YEL061C, strain CIN8 (second series), hits give low values 1.02 | locus YEL061C, strain CIN8, hits give low values 1 | locus YER015W, strain faa2, hits give low values 1.01 | locus YER016W, strain bim1, hits give low values 1 | locus YER110C, hits give low values 1.02 | locus YER111C, strain swi4, hits give low values 1.02 | locus YER155C, strain BEM2 (second series), hits give low values 1.05 | locus YER155C, strain BEM2, hits give low values 0.989 | locus YER167W, strain BCK2, hits give low values 1.01 | locus YFR010W, strain ubp6, hits give low values 0.987 | locus YGL078C, strain dbp3, hits give low values 1.01 | locus YGL086W, strain mad1, hits give low values 1 | locus YGL167C, strain pmr1, hits give low values 1.01 | locus YGL173C, strain kem1, hits give low values 1 | locus YGL227W, strain vid30, hits give low values 1 | locus YGL240W, strain doc1, hits give low values 0.982 | locus YGL248W, strain PDE1, hits give low values 1.01 | locus YGL253W, strain hxk2, hits give low values 1.02 | locus YGR078C, strain PAC10, hits give low values 0.986 | locus YGR135W, strain pre9, hits give low values 0.998 | locus YGR229C, strain SMI1, hits give low values 0.992 | locus YGR252W, strain gcn5, hits give low values 1.06 | locus YHR013C, strain ard1, hits give low values 1.03 | locus YHR027C, strain rpn1, hits give low values 1.01 | locus YHR030C, strain SLT2, hits give low values 1 and 1.02 | locus YHR079C, strain IRE1 (second series), hits give low values 1.01 | locus YHR079C, strain IRE1, hits give low values 1.01 | locus YHR094C, strain hxt1, hits give low values 1.02 | locus YHR129C, strain ARP1, hits give low values 1 | locus YHR142W, strain chs7, hits give low values 1.02 | locus YHR200W, strain rpn10, hits give low values 1.03 | locus YIL066C, strain RNR3, hits give low values 1.01 | locus YIL073C, strain SPO22, hits give low values 1.07 | locus YIL125W, strain kgd1, hits give low values 0.997 | locus YIR030C, strain dcg1, hits give low values 1.02 | locus YJL092W, strain hpr5, hits give low values 1 | locus YJL095W, strain BCK1 (second series), hits give low values 1.01 | locus YJL095W, strain BCK1, hits give low values 0.994 and 1.02 | locus YJL115W, strain asf1, hits give low values 1 | locus YJL129C, strain trk1, hits give low values 0.98 | locus YJL134W, strain LCB3, hits give low values 1 | locus YJL154C, strain vps35, hits give low values 1.01 | locus YJL164C, strain tpk1, hits give low values 1 | locus YJL166W, strain qcr8, hits give low values 1.01 | locus YJL168C, strain set2, hits give low values 1.02 | locus YJL187C, strain SWE1 (second series), hits give low values 1 | locus YJL187C, strain SWE1, hits give low values 1.02 | locus YJR043C, strain POL32, hits give low values 1 | locus YJR066W, strain TOR1, hits give low values 0.978
